Most compounds without a hit are left out; they make up all but 7.5% or so of the library.
KinaseGlo FLuc: Kinase-Glo luciferase inhibition (counter-screen) | AID 1379 | Kinase-Glo luciferase, ATP luminescence, 8 min | Potency, µM (top dose mostly 38.3 µM), most hits filed as inhibitors | Q27757 | 200,000 compounds, 0.28% hits; also: nearly all actives have a fitted effect of over 60% in size
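Compounds were added to a substrate mix at pH 7.2 (50 mM imidazole, 10 uM ATP, within the enzyme's linear range), followed by Kinase-Glo detection reagent; luminescence was measured after 8 minutes at ambient temperature.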
FLuc counter: firefly luciferase modulation, counter-screen for miR-21 project; P08659; purified FLuc, Km substrates, luminescence inhibition; Potency, µM (highest dose often 57.5 µM), most hits filed as inhibitors; 360,000 compounds, 6.9% hits; AID 588342; also: nearly all actives have a fitted effect of over 55% in size
Target sequence (P08659 whole entry, looked up): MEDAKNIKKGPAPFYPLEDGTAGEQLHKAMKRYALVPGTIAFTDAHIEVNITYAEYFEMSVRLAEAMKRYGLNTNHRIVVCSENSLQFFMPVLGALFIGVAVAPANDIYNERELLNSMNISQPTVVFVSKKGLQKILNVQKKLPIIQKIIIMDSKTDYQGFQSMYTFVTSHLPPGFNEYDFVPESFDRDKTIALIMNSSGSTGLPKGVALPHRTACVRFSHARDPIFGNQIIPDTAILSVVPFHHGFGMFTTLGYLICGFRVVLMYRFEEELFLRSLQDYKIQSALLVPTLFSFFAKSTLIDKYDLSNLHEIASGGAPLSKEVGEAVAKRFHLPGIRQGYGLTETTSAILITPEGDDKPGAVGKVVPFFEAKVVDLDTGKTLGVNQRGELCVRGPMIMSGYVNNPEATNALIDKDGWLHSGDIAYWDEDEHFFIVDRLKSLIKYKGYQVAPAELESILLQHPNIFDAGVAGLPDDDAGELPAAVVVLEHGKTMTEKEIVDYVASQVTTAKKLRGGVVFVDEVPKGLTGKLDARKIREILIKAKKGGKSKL
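Biochemical qHTS of compounds, final roughly 60 µM downward over six points, against 10 nM purified firefly luciferase using Km concentrations of substrates (10 uM D-luciferin, 10 uM ATP) in Tris acetate pH 7.5 buffer; luminescence output.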
NPC1 promoter act: NPC1 promoter activation; AID 485313; 320,000 compounds, 2.4% hits; Potency, µM (series often up to 9.22 µM), usual class: activators; Huh7 NPC1 promoter luciferase reporter, 24 h; also: nearly all actives have a fitted effect of over 60% in size
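Huh7 reporter cells (NPC1 promoter driving luciferase) are dosed with compound for 24 h at 37 °C, 5% CO2; luciferase detection reagent is then added and luminescence measured after 10 min at ambient temperature.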
Rab9 prom act: activators of Rab9 promoter; 320,000 compounds, 2.8% hits; Huh7 Rab9 promoter-luciferase reporter, luminescence, 24 h; AID 485297; Potency, µM (highest dose often 9.22 µM), most hits filed as activators; also: nearly all actives have a fitted effect of over 60% in size
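Cell-based reporter: Huh7 stable for Rab9 promoter-driven luciferase, plated in reduced-serum medium with 10% FBS at 1500 cells/well, compound-treated 24 h at 37 °C, luminescence read after 10 min reagent.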
ELG1 genotox: inducers of genotoxicity in HEK293T ELG1-luciferase cells; HEK293T ELG1-luciferase reporter, luminescence, 16 h; Potency, µM (series often up to 46 µM), usual class: activators; 330,000 compounds, 1.3% hits; also: nearly all actives have a fitted effect of over 60% in size
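16 hr compound incubation (37 °C, 5% CO2) of HEK293T cells carrying luciferase-tagged ELG1; luciferase then measured by ONE-Glo luminescence after 30 min at RT.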
SMN2 splice up: increases expression of the SMN2 splice variant; Potency, µM (doses to about 46.1 µM), most hits filed as activators; AID 1458; 210,000 compounds, 2.8% hits; HEK293 SMN2-luciferase splicing reporter, luminescence, 30-36 h; also: nearly all actives have a fitted effect of over 55% in size
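HEK293 cells carry an SMN2 […]–luciferase reporter in which exon 7 inclusion puts luciferase in frame. Cells were plated 10-12 h before compound addition, then incubated 30-36 h at 37C. ONE-Glo luminescence was read; sodium butyrate at 4.5 mM final served as control.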
Numbers stand for hits; i = inactive; ? = inconclusive; nt = not tested or not shown; [ ] = another dose, or the depositor's remark. Calls follow the shape of the dose curve; as a rule, active = well fitted curve in the direction sought with a large enough effect; inconclusive = small, poorly fitted or top-dose-only effect, or another doubt; inactive = no such curve, though single readings can be large; an effect the other way counts as inactive or inconclusive.

SMILES	KinaseGlo FLuc	FLuc counter	NPC1 promoter act	Rab9 prom act	ELG1 genotox	SMN2 splice up
O=C(CNC(=O)c1ccc(Cl)cc1)OCC(=O)c1ccc2c(c1)OCCO2	i	21µM	i	i	i	i
CCn1nc(-c2ccccc2)nc2c(=O)n(C)c(=O)nc1-2	i	?	i	i	i	7.1µM
CCSCC[C@H](N)C(=O)O	i[7.66 µM]	nt	nt	nt	nt	i[9.22 µM]
COc1cc(/C=C2\C(=O)NC(=O)N(c3ccccc3)C2=O)cc(OC)c1O	i	21µM	i	i	i	i
O=C(O)c1cccc([As]=[As]c2cccc(C(=O)O)c2)c1 (stereo not given)	i[7.66 µM]	nt	nt	nt	nt	i[9.22 µM]
CN(C)c1ccc(/C=C/[N+](=O)[O-])cc1	i	?	i	i	?	11.2µM
Clc1cc(Cl)c(Cl)c(Cl)c1	nt	nt	nt	nt	nt	i
O=C(Oc1ccc(S(=O)(=O)F)cc1F)c1ccccc1Cl	i[7.66 µM]	nt	nt	nt	nt	i[9.22 µM]
O=C(Nc1ccc2c(c1)OCO2)c1cccn(Cc2ccccc2)c1=O	nt	17µM	nt	nt	nt	nt
CCCCCCOc1ccc(CN2CCN(CCO)CC2)cc1	i	19µM	2.24µM	3.98µM	8.2µM	i
C/C(=N\NC(=O)c1ccccc1O)c1c(O)n(Cc2ccccc2)c(=O)[nH]c1=O	nt	11µM	i	i	i	nt
NC[C@@H](Cc1ccccc1)P(=O)(O)O	i[7.66 µM]	nt	nt	nt	nt	i[9.22 µM]
C[C@]12CC[C@@H]3[C@H](CCC4=CC(=O)CC[C@]43C)[C@]1(O)CC[C@@]2(O)C(=O)CO	i[7.66 µM]	nt	nt	nt	nt	i[9.22 µM]
CCOc1ccc(C2CC(c3c(O)n(C)c(=O)n(C)c3=O)=NN2)cc1 (stereo not given)	nt	0.95µM	?	?	i	nt
Cc1ccc(/C=C/C(=O)C2C(=O)c3ccccc3C2=O)cc1	i	0.19µM	?	?	?	10µM
CC(C)C(=O)CP(=O)(O)O	i[7.66 µM]	nt	nt	nt	nt	i[9.22 µM]
CCN(CCO)c1ccc(N=Cc2c(O)n(C)c(=S)[nH]c2=O)cc1	nt	1.7µM	?	?	i	nt
CN(C)C(Cc1ccccc1)C(=O)c1c[nH]c2ccccc12 (stereo not given)	nt	24µM	i	i	i	nt
O=C1C=CC(=O)C(Cl)=C1	i	nt	nt	nt	nt	nt
Cc1cccc(N=Nc2ccc(N(C)C)cc2)c1	nt	0.67µM	0.63µM	1.3µM	4.6µM	nt
CCNCCC1(CC)C(=O)NC(=O)NC1=O	i[7.66 µM]	nt	nt	nt	nt	i[9.22 µM]
CCC(C)/C=C(C)/C=C/C1=CC2=C(Cl)C(=O)C(C)(OC(C)=O)C(=O)C2=CO1 (stereo not given)	nt	21.3µM	i	i	i	nt
Cc1ccc(/C=C2/C(=O)NC(=O)N(Cc3ccc(F)cc3)C2=O)o1	nt	i	i	i	i	nt
COc1ccc(CN2C(=O)NC(=O)/C(=C/c3ccc([N+](=O)[O-])o3)C2=O)cc1	i	19µM	i	i	i	i
COc1ccc(/C=C/C(=O)Nc2ccc(C)cc2)cc1	nt	6.7µM	nt	nt	nt	?
SMILES	KinaseGlo FLuc	FLuc counter	NPC1 promoter act	Rab9 prom act	ELG1 genotox	SMN2 splice up
COc1ccc(OC)c(N2C(=O)/C(=C/c3ccco3)C(=O)NC2=S)c1	nt	?	i	i	i	nt
COc1ccc(-c2nc3ccccc3c(=O)n2-c2nccs2)cc1	i	23.9µM	i	i	i	i
Nc1cc(Cl)ccc1Cl	nt	nt	nt	nt	nt	i
CN(C)c1ccc(/C=C/C=C2/C(=O)NC(=O)N(c3ccccc3)C2=O)cc1	14µM	4.3µM	i	i	i	nt
Nn1cnnc1	nt	nt	nt	nt	nt	i
Cc1ccc(-n2sc3ccccc3c2=O)cc1	i	4.8µM	?	?	?	?
O=C(Nc1ccccc1)c1cccn(Cc2ccccc2)c1=O	i	24µM	i	4µM	?	i
CN1/C(=C\C=Nc2ccccc2)C(C)(C)c2ccccc21	nt	i	i	i	i	nt
CN(C)c1ccc2c(c1)N=C(c1ccco1)OP2(=S)N1CCOCC1 (stereo not given)	i	15µM	i	i	?	i
CN1CCN(c2ccc3nc(-c4ccc5nc(-c6ccc(O)cc6)[nH]c5c4)[nH]c3c2)CC1	i[7.66 µM]	nt	nt	nt	nt	?
O=C(C1CC(c2ccc(Cl)c(Cl)c2)=NO1)N1CCC2(CC1)OCCO2 (stereo not given)	i	15µM	2.2µM	2µM	7.3µM	13µM
O=[As](O)(O)c1ccc(NCc2ccccc2)cc1	i[7.66 µM]	nt	nt	nt	nt	i[9.22 µM]
C/C(=N\NC(=O)c1ccccc1O)c1c(O)n(C2CCCCC2)c(=O)[nH]c1=O	nt	27µM	i	i	i	nt
COc1ccc(-c2nc(NC(=O)Cn3c(=O)oc4ccccc43)sc2C)cc1	i	i	i	i	i	i
CCOC(=O)Cn1cc(C(=O)c2ccccc2)c2ccccc21	nt	i	i	i	i	nt
O=C(CN1CCCC1=O)Nc1ccccc1	i	i	i	i	i	i
COc1ccc(OC)c(N2C(=O)NC(=O)/C(=C/c3ccc([N+](=O)[O-])s3)C2=O)c1	?	16.9µM	i	i	i	?
CNC(=O)Oc1ccc(-c2cn3cc(C)ccc3n2)cc1	?	0.338µM	0.355µM	0.316µM	?	1.78µM
NC(=O)c1cn(C2OC(CO)C(O)C2O)c2ncnc(N)c12 (stereo not given)	i	i	i	i	i	i
O=C(c1cc(-c2ccccc2)on1)N1CCC2(CC1)OCCO2	i	15.1µM	?	3.98µM	?	17.8µM
CCC(C(=O)O)C1CCC(C)C(C(C)C(O)C(C)C(=O)C(CC)C2OC3(C=CC(O)[C@@]4(CC[C@](C)(C5CC[C@@](O)(CC)C(C)O5)O4)O3)C(C)CC2C)O1 (stereo not given in full)	i	nt	nt	nt	nt	i
CS(=O)(=O)O[C@H]1CN2CCC1CC2	i[7.66 µM]	nt	nt	nt	nt	i[9.22 µM]
Cc1cc(C=C2C(=O)NC(=O)NC2=O)c(C)n1-c1cccnc1	nt	?	i	i	i	nt
OCCBr	nt	nt	nt	nt	nt	i
O=C(NCC(c1cccnc1)N1CCOCC1)Oc1ccccc1 (stereo not given)	i	15µM	i	?	?	14µM
SMILES	KinaseGlo FLuc	FLuc counter	NPC1 promoter act	Rab9 prom act	ELG1 genotox	SMN2 splice up
CCOc1ccc(-c2nc3ccc(-c4nc5ccc(N6CCN(C)CC6)cc5[nH]4)cc3[nH]2)cc1	nt	nt	nt	nt	nt	4µM
CN(C)c1ccc(C(=O)c2ccc(N(C)C)cc2)cc1	i	13µM	i	i	23µM	i
COc1ccc(NC2=NCC(C)S2)cc1 (stereo not given)	i	i	i	i	i	i
CN1C(=O)/C(=C/c2ccc(N3CCCCCC3)o2)C(=O)NC1=S	i	4.8µM	2.2µM	1.4µM	21µM	11µM
CCOc1cc(C=C2C(=O)NC(=O)NC2=O)ccc1OCC(=O)N1CCOCC1	i	i	i	i	i	i
O=C1NC(=S)N(C2CC2)C(=O)/C1=C/c1ccc2c(c1)CCN2CCCCl	i	19µM	i	i	?	i

High-throughput results from PubChem BioAssay.
